The text below walks through data of PubChem BioAssay (NCATS).

Results filed as inconclusive are left out. A call without a number means that no potency is given here. The source made the active and inactive calls. Calls follow the shape of the dose curve; as a rule, active = well fitted inhibition curve with a large enough effect; inconclusive = small, poorly fitted or top-dose-only effect; inactive = no such curve, though single readings can be large or run the other way.

Test [1] has as its system Zika virus NS2B-NS3 protease (unlinked complex). Put plainly: Primary screen GU Rhodamine qHTS for Zika virus inhibitors: Unlinked NS2B-NS3 protease assay (AID 1347159). Also: nearly all actives have a fitted effect of over 60% in size. In a few lines: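 In dose–response format, inhibition of unlinked protease (25 nM) was measured with 1.5 microM bis-peptide Rhodamine110 substrate. Aprotinin served as the intraplate control.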
A general note: In qHTS, concentration-response curves come from the screen itself.

Test [2] concerns Zika virus NS2B-NS3 protease (linked construct). The test can be described thus: Primary screen NINDS Rhodamine qHTS for Zika virus inhibitors (AID 1347160). Also: nearly all actives have a fitted effect of over 55% in size. An outline of the steps:
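Each compound, titrated, sat 15 min with 25 nM linked protease before 1.5 microM Rhodamine110 substrate went in. Fluorescence gain over the next 15 min, in pH 8.0 Tris with Tween 20, gave Hill-fitted curves.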

`N#Cc1ccc(O[C@@H]2c3ccccc3C[C@H]2N2CCC[C@@H](N)C2)c(Cl)c1`: the Potency result in test [1] and in test [2] was “inactive” each time.
As for `CCCc1cc(C)[nH]c(=O)c1CNC(=O)c1cc(-c2ccc(N3CCN(C(C)C)CC3)nc2)cc2c1cnn2C(C)C`, the Potency entry in test [1] and in test [2] was “inactive” in each case.
Take `C/C(=C\CO[C@@H]1O[C@H](CO[C@H]2OC[C@](O)(CO)[C@H]2O)[C@@H](O)[C@H](O)[C@H]1O)C(C)(C)O`: the Potency result in test [1] and in test [2] was “inactive” in each case.
As to `C[C@H](Nc1ncnc2nc[nH]c12)c1cc2cccc(Cl)c2c(=O)n1-c1ccccc1`, the Potency entry in test [1] and in test [2] was “inactive” in each case.
With `C/C=C/C1=CC2=C(CO1)C(=O)C(C)(OC(=O)c1c(C)cc(O)cc1OC)C(O)C2` (stereo unspecified), the Potency entry in test [1] and in test [2] was “inactive” throughout.
For the compound `COc1ccc2c(NC(=O)Nc3cccc(C(F)(F)F)n3)ccnc2c1`, the Potency result in test [1] and in test [2] was “inactive” throughout.
In the case of `O=C(Cc1c(F)cccc1F)Nc1cc(OCc2ccc(Cl)cc2)ccn1`, the Potency result in test [1] and in test [2] was “inactive” in each case.
For the compound `Cc1ccc(-c2cn3c4c(sc3n2)CCCC4)cc1`, the Potency entry in test [1] and in test [2] was “inactive” each time.
Turning to `COc1ccc(-c2csc(NC(=O)[C@H]3CCCCN3S(=O)(=O)c3ccc(C)cc3)n2)cc1`, the Potency result in test [1] and in test [2] was “inactive” in each case.
As to `O=C(NCCCn1ccnc1)c1cc(-c2ccco2)on1`, the Potency entry in test [1] and in test [2] was “inactive” throughout.
For the compound `OC1(CN2CCC(COc3noc4cccc(O[C@@H]5CCOC5)c34)CC2)CCOCC1`, the Potency result in test [1] and in test [2] was “inactive” each time.
In the case of `Cc1ccc(-c2ncc[nH]2)cc1NC(=O)c1ccc(OCc2ccccn2)cc1`, the Potency entry in test [1] and in test [2] was “inactive” each time.
In the case of `Cn1ncc(Cl)c1-c1cc(C(=O)N[C@H](CN)Cc2ccc(F)c(F)c2)sc1Cl`, the Potency entry in test [1] and in test [2] was “inactive” throughout.
